# Bioassay records as filed in PubChem BioAssay.
# This is a sample that favours compounds with a hit; in the whole collection about 11% have one here.
# PNC inhibitor: blocks assembly of the perinucleolar compartment. PC3M PTB-GFP, PNC prevalence imaging, 16 h; active compounds read low. hit rate 3.1% among 140,000. AID 2417. activity change (PNC), negative = inhibition, % at 10 µM;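 active means readout at or below -70, meaning at least 70% loss of cells showing the perinucleolar compartment, a nuclear body marking cancer cells; inconclusive means readout between -30 and a set limit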;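 further: plate controls were DMSO wells for no effect and camptothecin positive control wells for full effect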
#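 PC3M cells stably expressing PTB-GFP, 750–1000 cells/well, treated 16 h at 37 °C with compound (23 nl of library stock), in duplicate. After paraformaldehyde fixation and Hoechst stain, imaged at 20x; PNC prevalence scored by image analysis.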
# HPGD inh: HPGD (human) dehydrogenase inhibition; Potency, µM, for inactives: top-dose activity change, negative = inhibition, actives largely listed as inhibitors; AID 894; P15428; purified HPGD, NADH fluorescence kinetic, PGE2 substrate; hit rate 4.3% among 150,000; further: potency means the concentration at half of the fitted maximal effect
# Target sequence (P15428 whole entry, looked up): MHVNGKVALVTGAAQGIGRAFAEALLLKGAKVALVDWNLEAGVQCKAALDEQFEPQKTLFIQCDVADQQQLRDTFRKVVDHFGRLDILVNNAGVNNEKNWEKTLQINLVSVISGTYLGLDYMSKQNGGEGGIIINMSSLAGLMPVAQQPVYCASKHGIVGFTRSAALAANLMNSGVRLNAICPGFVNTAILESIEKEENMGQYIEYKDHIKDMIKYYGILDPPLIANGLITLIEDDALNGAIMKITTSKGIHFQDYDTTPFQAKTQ
#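 20 nM HPGD preincubated 15 min at room temperature with compound in 50 mM Tris-HCl pH 8, 0.01% Tween 20. Started with 1 mM NAD+ and 30 uM prostaglandin E2; NADH fluorescence (360/450 nm) read 5 times over 30-s intervals, last minus first.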
# 12-hLO inh: blocks human 12-lipoxygenase activity | purified 12-hLO, xylenol orange hydroperoxide absorbance | hit rate 0.12% among 150,000 | AID 1452 | P18054 | Potency, µM (doses to about 57.1 µM), without a hit: at the highest dose activity change, negative = inhibition, usual class: inhibitors; active means well fitted curve in the direction sought with a large enough effect; inconclusive means small, poorly fitted or top-dose-only effect, or another doubt; inactive means no such curve, though single readings can be large; an effect the other way counts as inactive or inconclusive; further: potency means the concentration at half of the fitted maximal effect; nearly all actives have a fitted effect of over 55% in size
#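 Hydroperoxide formation by human 12-lipoxygenase from 40 uM arachidonic acid was followed colorimetrically via ferric-xylenol orange complex, using the 573/405 nm absorbance ratio. Enzyme concentration was 150 nM, with 30 min reaction at room temperature.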
# IMPase cell inh: IMPase inhibition in cells. P97697. inhibition (IP1 accumulation), % at 46.1 µM. CHO-M1 cells, IP1 accumulation, HTRF TR-FRET ratio. 120,000 tested, under 10 active. AID 901; active means well fitted curve in the direction sought with a large enough effect in the signal ratio, not every such curve was filed as active; inconclusive means small, poorly fitted or top-dose-only effect, or a change in a side signal; inactive means no such curve, though single readings can be large or run the other way; the % refers to the signal ratio;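 further: cells stimulated with carbachol in lithium chloride buffer; plate controls were DMSO basal wells for no effect and reference inhibitor wells for full effect; higher means more IMPase inhibition seen as more IP1 and lower FRET ratio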
#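 Carbachol-driven Gq signalling in CHO-M1 cells (2000/well) generates IP1. Compounds that block IMPase raise IP1 and so reduce the FRET signal from Eu-anti-IP1 and d2-IP1 after a 10 min room-temperature lysis.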
# ALDH1A1 block: inhibitors of human aldehyde dehydrogenase 1A1 | hit rate 7.3% among 220,000 | P00352 | AID 1030 | Purified ALDH1A1, NADH fluorescence, propionaldehyde substrate | Potency, µM (highest dose often 75.3 µM), for inactives: at the top dose activity, negative = inhibition, hits mostly inhibitors;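 further: potency means the concentration at half of the fitted maximal effect; plate controls were no enzyme wells and a reference inhibitor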
# Target sequence (P00352 whole entry, looked up): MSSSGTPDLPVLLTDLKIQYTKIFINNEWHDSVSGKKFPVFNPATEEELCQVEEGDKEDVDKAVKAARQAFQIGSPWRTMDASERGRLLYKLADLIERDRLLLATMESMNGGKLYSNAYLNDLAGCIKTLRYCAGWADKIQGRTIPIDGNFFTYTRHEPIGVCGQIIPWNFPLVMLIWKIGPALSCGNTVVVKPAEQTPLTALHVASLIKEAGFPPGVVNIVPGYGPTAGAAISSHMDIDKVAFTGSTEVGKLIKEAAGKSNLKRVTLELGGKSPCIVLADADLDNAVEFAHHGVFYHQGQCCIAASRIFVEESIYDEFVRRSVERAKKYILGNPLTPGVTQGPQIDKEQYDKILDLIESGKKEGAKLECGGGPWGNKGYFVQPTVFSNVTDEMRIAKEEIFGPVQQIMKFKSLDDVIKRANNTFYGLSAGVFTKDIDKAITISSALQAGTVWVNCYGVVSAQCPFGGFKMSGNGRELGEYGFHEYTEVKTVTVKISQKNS
# IMPase Li inh: cell-permeable IMPase inhibitors with lithium potentiation; Potency, µM (series often up to 59.4 µM), inactives show top-dose activity, negative = IMPase inhibition, most hits filed as inhibitors; hit rate 0.35% among 210,000; CHO-M1 cells, IP1 TR-FRET (IP-One), carbachol + lithium; AID 1457; active means well fitted curve in the direction sought with a large enough effect; inconclusive means small, poorly fitted or top-dose-only effect, or another doubt; inactive means no such curve, though single readings can be large; an effect the other way counts as inactive or inconclusive;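 further: IP1 builds up when IMPase is blocked and the TR-FRET signal falls; potency means the concentration at half of the fitted maximal effect; plate controls were basal vehicle for no effect and high inhibitor control for full effect; nearly all actives have a fitted effect of over 50% in size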
#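 Lithium-sensitised IP1 accumulation assay; M1-expressing CHO cells treated 30 min at 37C with compound. Competitive antibody detection by time-resolved FRET followed a 10 min room-temperature lysis step.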
# * = called active by the depositor; i = inactive; ? = inconclusive; . = not tested or not shown; [ ] = dose if it differs, or a comment. Unless noted, the call rests on the fitted dose curve; in most records, active means well fitted inhibition curve with a large enough effect (not every such curve was filed as active); inconclusive means small, poorly fitted or top-dose-only effect, or another doubt; inactive means no such curve, though single readings can be large or run the other way. Unless noted, on the % scale 0 is the no-effect control and ±100 the full control effect.
SMILES,PNC inhibitor,HPGD inh,12-hLO inh,IMPase cell inh,ALDH1A1 block,IMPase Li inh
CCN1CCN(C(=S)c2ccc(Cl)cc2)CC1,19,10µM*,2%,0,?,13%[38.3 µM]
NNC(=O)C=C1CCN(c2ncc(C(F)(F)F)cc2Cl)CC1,38,-3%,2%,4,16µM*,-5%
Cc1ccc(CN2CCN(CC(=O)NCc3ccccc3Cl)C2=O)cc1,.,.,.,-1,.,.
O=C(COc1ccc2ccccc2c1)Nc1cccc(C(=O)Nc2ccccc2C(=O)O)c1,40,?,-8%,.,14µM*,0%
CN(C)c1ccc(/C=c2/sc3n(c2=O)NC2(c4ccccc4)N(C)C(=O)N(C)C2(c2ccccc2)N=3)cc1 (configuration not stated),-84*,-6%,0%,.,12%,-2%
COc1cc(NC(=O)c2ccccc2)c(OC)cc1NC(C)=O,3,4%,0%,-8,-8%,17%[38.3 µM]
COc1ccc(/C=C/C(=O)NCC(=O)N2CCC(N(C)CCN3CCOCC3)CC2)cc1OC,.,.,.,.,?,12%
CCC(=O)N(Cc1ccco1)c1nc(C(=O)Nc2ccc(Cl)cc2)c(C)s1,29,?,-2%,14,22µM*,10%
CN(C(=O)CSc1ccccc1C(=O)O)C1CCCCC1,32,-6%,9%,-6,3.2µM*,29%[38.3 µM]
O=C(Nc1nnc(-c2ccncc2)s1)C1CCCO1 (configuration not stated),?,?,-2%,-5,?,20%[38.3 µM]
O=C(O)/C=C\c1ccc(Cn2ccnc2)cc1,.,-7%,-4%[25.6 µM],-1[20.6 µM],-8%[20.9 µM],-2%
Cn1c(C(=O)N2CCN(Cc3ccccc3)CC2)cc2c(=O)n(C)c3ccccc3c21,33,16µM*,4%,5,?,17%[38.3 µM]
COc1ccc(/C(O)=C2/C(=O)C(=O)N(CCN3CCOCC3)C2c2cccnc2)cc1OC (configuration not stated),212,-20%,-4%,?,25µM*,?
CCN(CC(=O)Nc1ccc(N2CCOCC2)cc1)C(=O)c1ccc(C(F)(F)F)cc1,.,.,.,.,-3%,8%
CCc1c(C)sc(NC(=O)c2cc(C)no2)c1C#N,33,32µM*,1%,-7,13µM*,1%[38.3 µM]
COC(=O)c1ccc(O)cc1,.,3%,1%[0.00818 µM],.,-6%,.
Cc1ccc(S(=O)(=O)NCC(=O)OCc2ccccc2)cc1,.,.,.,.,-3%,2%
CC1=CC2=NC(=O)/C(=C\c3ccc(-c4cccc(Cl)c4)o3)C(=N)N2O1,-25,-4%,0%,.,?,-20%
NS(=O)(=O)c1ccc(CCNS(=O)(=O)c2ccccc2)cc1,.,.,.,.,8.9µM*,3%
CN(Cc1ccccc1)S(=O)(=O)c1cccc2cccnc12,?,22µM*,12%,12,8.9µM*,7%[38.3 µM]
CC(C)(C)NC(=O)CSc1nsc(SCC(=O)NC(C)(C)C)c1C#N,25,-13%,-4%,8,6%,12%[38.3 µM]
CCOC(=O)C(C)Sc1nc2c(c(=O)[nH]c(=O)n2C)n1Cc1ccc(Cl)cc1 (configuration not stated),9,?,-9%,20,18µM*,22%[38.3 µM]
CCC(Sc1nc(-c2ccccc2)c(C#N)c(=O)[nH]1)C(=O)Nc1nnc(C)s1 (configuration not stated),?,?,3%,?,?,3.2µM*
CN(C)Cc1ccccc1-c1cc(NC2CC2)ncn1,.,-7%,1%,.,-3%,-1%
Cc1ccc(-c2cc(-c3ccccc3)c(C#N)c(Br)n2)cc1,15,?,-2%,?,207%,?
SMILES,PNC inhibitor,HPGD inh,12-hLO inh,IMPase cell inh,ALDH1A1 block,IMPase Li inh
CC(C)CNS(=O)(=O)c1ccc2c(c1)OCCO2,36,32µM*,0%,5,-4%,14%[38.3 µM]
CCc1ccc(OCC(=O)N(CC)CC)cc1,.,.,.,.,-6%,12%
c1csc(-c2nn3c(Cn4cnc5ccccc54)nnc3s2)c1,?,?,2%,0,?,19%[38.3 µM]
c1csc(-c2nn3c(Cn4nnc5ccccc54)nnc3s2)c1,15,?,2%,4,i,1%
Cc1cc(N2CCOCC2)ccc1/C=C1/SC(=O)NC1=O,.,.,.,.,-11%,5%
Clc1ccc(COc2cccc(CNCc3ccncc3)c2)cc1,.,.,.,.,0%,19%
CN(C)c1ccc(C2N(c3ccc(F)cc3)C(=O)C3CCCN32)cc1 (configuration not stated),-4,-25%,-5%,5,0.63µM*,-7%[38.3 µM]
CCOC(=O)CSc1nc(N)c2c3c(sc2n1)CCCC3,-2,-19%,6%,-5,9%,-9%[38.3 µM]
CCCCCCOc1ccc(-c2nc3ccc(Br)cc3c(=O)o2)cc1,.,.,.,-1,.,.
COc1ccc(COC(=O)N/N=C2/C[C@@H](O)[C@@H](O)[C@@H]3[C@@H]4C(=O)N(C(C)(C)C)C(=O)[C@H]4CC[C@@H]23)cc1,.,.,.,.,1%[13.5 µM],.
CCCCSc1nnc(CSc2nc3nc(C)cc(C)n3n2)o1,-6,25µM*,0%,8,-7%,1%[38.3 µM]
COC(=O)C1(CC(C)C)C=C2C(=C(C)C(=O)C2C)CN1 (configuration not stated),.,-17%,-3%,.,?,-9%
Cc1cc(S(=O)(=O)N(Cc2ccccc2Cl)c2ccc3c(c2)CCC3)ccc1-n1cnnn1,?,-4%,4%,.,5µM*,13%
CCOc1ccc(NC(=O)C2CCCN(S(=O)(=O)c3cccc4nonc34)C2)cc1 (configuration not stated),.,.,.,2,.,.
CN(C)c1ncc2ncc(=O)n(Cc3cccs3)c2n1,.,?,-6%,.,?,16%
N#Cc1c2c(c(-c3ccccc3Cl)[nH]c1=S)CCCC2,.,.,.,.,-5%,10µM*
Cc1nn(CC(=O)Nc2ccc(C(=O)N3CCCC3)cc2)c(=O)c2ccccc12,-4,14µM*,2%,-3,-15%,18%[38.3 µM]
S=c1[nH]c(-c2ccc(Cl)cc2)cs1,.,.,.,.,3.2µM*,2%
COC(=O)c1onc(-c2ccccc2)c1C(=O)OC,7,-7%,2%,-5,10%,7%[38.3 µM]
CCn1c2ccc(OC)cc2c2nc3ccccc3nc21,193,-15%,-7%,15,-3%,5%
CC(C)OC(=O)c1c(NC(=O)c2cccc(C(F)(F)F)c2)sc2c1CCCC2,.,.,.,-9,.,.
CC1Cc2ccccc2N1CC(=O)NC(=O)NC1CCCC1 (configuration not stated),.,.,.,.,-8%,3%
C[C@]12CC[C@H]3c4ccc(OC[C@H]5CO5)cc4CC[C@H]3[C@H]1CC[C@@H]2O,.,.,.,.,18%[13.5 µM],.
